# Source: PubChem BioAssay AID1835 (Johns Hopkins Ion Channel Center, 2009)
# Out of some 2,400 compounds screened, about 750 (31%) were called active.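 Rule for the calls: active = median signal gain over dofetilide-blocked control wells reaching their mean plus 3 SD, so readout 1 at least 0; inactive = the rest.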 The list shows a part of the results.
# Target: Voltage-gated inwardly rectifying potassium channel KCNH2 (Homo sapiens) (UniProt Q12809)
# Test: modulators restoring hERG flux under dofetilide – cell-based, thallium flux, duplicate retest, dofetilide IC70, confirmation (AID 1835)
# Conditions: hERG cell line, FluxOR thallium flux, dofetilide-blocked; at 10 µM; active compounds read high
# Sequence of Voltage-gated inwardly rectifying potassium channel KCNH2 (Homo sapiens) (Q12809 whole entry, looked up): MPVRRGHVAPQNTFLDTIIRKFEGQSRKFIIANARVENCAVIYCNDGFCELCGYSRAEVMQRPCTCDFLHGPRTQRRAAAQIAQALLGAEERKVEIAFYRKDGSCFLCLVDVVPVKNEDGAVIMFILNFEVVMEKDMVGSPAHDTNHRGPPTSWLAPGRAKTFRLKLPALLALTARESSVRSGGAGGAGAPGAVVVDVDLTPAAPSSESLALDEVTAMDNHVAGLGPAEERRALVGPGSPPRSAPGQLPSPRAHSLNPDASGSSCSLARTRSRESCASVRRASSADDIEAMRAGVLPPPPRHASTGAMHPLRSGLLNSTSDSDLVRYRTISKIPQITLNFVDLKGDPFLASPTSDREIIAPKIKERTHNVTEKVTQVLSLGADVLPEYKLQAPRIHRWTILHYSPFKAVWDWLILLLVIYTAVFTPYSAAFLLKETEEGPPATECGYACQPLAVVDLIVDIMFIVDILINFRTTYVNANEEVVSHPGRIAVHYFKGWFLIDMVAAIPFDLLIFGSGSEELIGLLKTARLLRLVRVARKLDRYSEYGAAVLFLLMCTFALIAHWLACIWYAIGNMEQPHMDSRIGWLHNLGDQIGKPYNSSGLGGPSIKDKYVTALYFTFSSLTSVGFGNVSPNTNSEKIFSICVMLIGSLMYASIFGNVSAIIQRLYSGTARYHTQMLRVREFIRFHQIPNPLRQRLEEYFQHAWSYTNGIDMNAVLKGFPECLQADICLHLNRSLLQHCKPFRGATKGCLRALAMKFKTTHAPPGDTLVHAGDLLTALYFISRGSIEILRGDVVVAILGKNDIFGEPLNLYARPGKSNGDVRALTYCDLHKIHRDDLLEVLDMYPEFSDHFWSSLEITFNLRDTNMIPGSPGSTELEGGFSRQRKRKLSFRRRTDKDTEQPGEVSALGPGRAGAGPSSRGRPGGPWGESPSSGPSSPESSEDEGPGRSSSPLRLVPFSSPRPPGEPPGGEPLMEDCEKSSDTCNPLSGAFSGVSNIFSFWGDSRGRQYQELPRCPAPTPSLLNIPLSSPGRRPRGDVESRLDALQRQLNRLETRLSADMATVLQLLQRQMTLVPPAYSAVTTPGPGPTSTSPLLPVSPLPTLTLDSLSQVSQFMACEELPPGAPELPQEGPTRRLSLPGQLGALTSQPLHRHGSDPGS
SMILES,"activity increase over dofetilide control, less the hit threshold",activity increase over dofetilide control
C=CCN1C(=O)/C(=C/c2ccc(Br)s2)C(=O)NC1=S,,8% (active)
O=S(=O)(c1ccccc1)N1CCCCC1c1cccnc1 (stereo unspecified),-17% (inactive),
O=C1CC(=O)N(c2cccc(C(F)(F)F)c2)C(=O)N1,-15% (inactive),
O=C1NC(=O)N(CCNc2ncc(C(F)(F)F)cc2Cl)C(=O)C1Cc1ccc(Cl)cc1 (stereo unspecified),,-11% (inactive)
O=C(O)c1c[nH]c2ccc(S(=O)(=O)N(CCCl)CCCl)cc12,-11% (inactive),
O=C(COc1ccc(Br)cc1)N1CCN(Cc2ccc3c(c2)OCO3)CC1,-12% (inactive),
O=C(Cn1ncc2c3ccccc3n(Cc3ccccc3F)c2c1=O)N1CCC2(CC1)OCCO2,,2% (active)
O=c1[nH]c(=S)[nH]c(O)c1N=Nc1ccc(S(=O)(=O)N2CCc3ccccc32)cc1,,25% (active)
Cc1ccc(/C=C2\C(=O)NC(=S)N(c3ccc(F)cc3)C2=O)s1,,5% (active)
C1CCC2S[C@H]3CCCCC3NC2C1 (stereo partly specified),-17% (inactive),
O=C1NC(=O)C(=Cc2ccc(-c3cc(Cl)ccc3[N+](=O)[O-])o2)C(=O)N1,,-20% (inactive)
O=C1NC(=S)N(c2ccc(F)cc2)C(=O)/C1=C/c1ccco1,,4% (active)
Cc1ccc(-n2c(O)c(/C=N/Nc3ccccc3)c(=O)[nH]c2=O)cc1C,,-5% (inactive)
NS(=O)(=O)c1ccc(-c2ccc(C=C3C(=O)NC(=O)NC3=O)o2)cc1,,-2% (inactive)
CCn1nc(/C=C/c2ccccc2)nc2c(=O)n(C)c(=O)nc1-2,-22% (inactive),
CC(=NCc1ccco1)c1c(O)n(C)c(=O)n(C)c1=O,,-12% (inactive)
O=C(O)CCC(=O)NCCC1=c2ccccc2=N/C1=C\c1c(O)n(Cc2ccc(F)cc2)c(=S)[nH]c1=O,,11% (active)
COc1ccc(OC)c(N2C(=O)/C(=C/c3ccco3)C(=O)NC2=S)c1,,0% (inactive)
CCOC(=O)Cn1cc([N+](=O)[O-])nc1[N+](=O)[O-],-18% (inactive),

SMILES,"activity increase over dofetilide control, less the hit threshold",activity increase over dofetilide control
CC1N=C(c2ccccc2Cl)c2cc(Br)ccc2NC1=O (stereo unspecified),,-24% (inactive)
O=c1c2cc(Br)ccc2[nH]c(=S)n1-c1ccccc1,2% (active),
CN1CCCCC1c1ccc(-c2cccnc2)nc1 (stereo unspecified),-15% (inactive),
O=C1NC(=O)C(=Cc2ccc(-c3ccc(Cl)cc3)o2)C(=O)N1,,-1% (inactive)
NCCc1ccc(S(N)(=O)=O)cc1,-18% (inactive),
O=c1[nH]c(O)c(/C=C2/C=CC(c3cc(Cl)ccc3Cl)=N2)c(=O)[nH]1,,30% (active)
CC(C)(C)c1ccc(OC(=O)N2CCCCC2)cc1,-16% (inactive),
CN(C)C(=O)O/N=C(\N)COc1ccc(C(C)(C)C)cc1,-17% (inactive),
Cc1nc2ccccc2c(=O)n1-c1cc([N+](=O)[O-])cc([N+](=O)[O-])c1,,-26% (inactive)
Cc1ccc(S(=O)(=O)NC(Cc2cnc[nH]2)C(=O)O)cc1 (stereo unspecified),-7% (inactive),
N#CC1=C(N)Oc2c(c(=O)oc3ccccc23)C1c1cccnc1 (stereo unspecified),8% (active),
COc1ccccc1N1CCN(Cc2ccc(F)cc2)CC1,,-10% (inactive)
COc1ccc2c(c1)/C(=C/c1cnc[nH]1)C(=O)N2,-6% (inactive),
CCCCN1C(=O)/C(=C/c2ccc(N3CCCCCC3)cc2)C(=O)NC1=S,,-4% (inactive)
CC(=NCc1ccco1)c1c(O)n(-c2ccc(C)cc2)c(=O)[nH]c1=O,,-19% (inactive)
CC/C(=C\C=C\[C@@H]1C=C[C@@H]2CCC[C@H]2[C@@H]1C(=O)c1ccc[nH]1)[C@@H]1O[C@@H]([C@@H](C)C(=O)O)CC[C@@H]1C,128% (active),
COc1ccc(CN2CCCC(C(=O)c3sccc3C)C2)cc1O (stereo unspecified),-21% (inactive),
COc1cccc(OC)c1C(=O)Nc1nc(N)n(-c2ccccc2)n1,-22% (inactive),
N#CCCn1cc(C(=O)Nc2ccccc2Cl)c(-c2ccc(F)cc2)n1,-14% (inactive),

SMILES,"activity increase over dofetilide control, less the hit threshold",activity increase over dofetilide control
COc1ccc(-c2nc(CSCC(=O)N3CCC4(CC3)OCCO4)c(C)o2)cc1OC,,-23% (inactive)
Oc1ccc(CC2(N3CCCC3)CCCCC2)cc1,-14% (inactive),
O=C1NC(=O)N(Cc2ccccc2Cl)C(=O)/C1=C/N1CCOCC1,,-7% (inactive)
C=CCn1c(O)c(/C=C2/C=c3ccccc3=N2)c(=O)[nH]c1=S,,96% (active)
CN1C(=O)/C(=C\c2ccc(Br)s2)C(=O)NC1=S,,26% (active)
CCOC(=O)c1c(NS(=O)(=O)c2ccccc2)n(CCCOC)c2nc3ccccc3nc12,65% (active),
CN1C(=O)C(Cc2ccc3c(c2)OCO3)C(=O)N(C)C1=O,,-15% (inactive)
CCCCn1c(O)c(C(CC)=Nc2ccc(OCC)cc2)c(=O)[nH]c1=O,,-23% (inactive)
O=C1NC(=O)N(c2ccccc2)C(=O)/C1=C/c1ccc(Sc2ccccc2)o1,,-6% (inactive)
CN1CCN(CC#CCOc2ccc(Cl)cc2)CC1,-9% (inactive),
O=c1c2ccccc2[nH]c(=S)n1-c1ccc2c(c1)OCCO2,-26% (inactive),
CCCc1[nH]nc2c1C1(C(=O)N(Cc3ccccc3)c3ccccc31)C(C(=O)OC)=C(N)O2 (stereo unspecified),-35% (inactive),
O=c1[nH]c(=S)[nH]c(O)c1/C=C1/C=c2ccccc2=N1,,14% (active)
Cc1ccccc1N1C(=O)/C(=C/c2ccco2)C(=O)NC1=S,,14% (active)
COc1ccc2c3c1OC1C(O)C=CC4C(C2)[N+](C)(C)CCC341 (stereo unspecified),,-2% (inactive)
Oc1cccc2cccnc12,-5% (inactive),
NC(=O)Cn1cc(C(=O)c2ccccc2F)c2ccccc21,,-9% (inactive)
CN1C(=O)/C(=C/c2ccc(Cl)s2)C(=O)NC1=S,,12% (active)
